The list is not random: actives were taken first. Their share in the collection is about 19%.
CHX counter – Cycloheximide Counterscreen for Small Molecule Inhibitors of Shiga Toxin. cell reporter, cycloheximide protein synthesis inhibition counterscreen. max response, %. 12% of 300,000 active. AID 2314, 2010; in the data active = max response mostly above about 13%, no sharp cut-off; inactive = mostly below about 14%; also: read at 38.3 µM for the half of the compounds with a filed dose
AMA1 RON2 block – qHTS for Inhibitors of AMA1-RON; Towards Development of Antimalarial Drug Lead: Primary Screen; 0.2% of 360,000 active; AlphaScreen AMA1-biotinylated RON2 peptide binding; Potency, µM (top dose mostly 58.2 µM), hits mostly inhibitors; Plasmodium falciparum AMA1 (3D7) - RON2 peptide interaction; also: nearly all actives have a fitted effect of over 45% in size
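AMA1 (3D7) with his tag at 25 nM final met compounds first, then biotinylated RON2 peptide at 25 nM; detection used donor plus acceptor beads, 10 µg/mL apiece, read by AlphaScreen after 30 min at room temperature.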
SARS PLP yeast – qHTS of Yeast-based Assay for SARS-CoV PLP. S. cerevisiae expressing SARS-CoV PLpro, growth rescue. AID 485353, 2010. Potency, µM (highest dose often 32.9 µM), actives largely listed as activators. 0.19% of 330,000 active; calls by dose curve; also: nearly all actives have a fitted effect of over 55% in size
Pf growth 96h – Primary qHTS for delayed death inhibitors of the malarial parasite plastid, 96 hour incubation; AID 504834, 2011; Potency, µM (top dose mostly 28.7 µM), usual class: inhibitors; 6.9% of 320,000 active; P. falciparum luciferase reporter growth, 96 h
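Parasite growth measured via integrated firefly luciferase reporter in P. falciparum. Infected erythrocytes at 2% hematocrit, 0.05% parasitemia final were treated 96 hours at 37 C under 5% CO2, and luminescence was read.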
Pf growth 48h – Primary qHTS for delayed death inhibitors of the malarial parasite plastid, 48 hour incubation; P. falciparum luciferase growth in erythrocytes, 48 h; Potency, µM (series often up to 28.7 µM), hits mostly inhibitors; 5.9% of 310,000 active
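Luciferase-expressing parasites in RBCs, 2% Hct / 0.1% parasitemia final; RPMI 1640 + 0.5% Albumax; 37 C, 5% CO2, one generation; luminescence read-out, lower signal = inhibition.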
Shiga inhibitor – A qHTS for Small Molecule Inhibitors of Shiga Toxin; Vero cells, Shiga toxin protein synthesis inhibition reporter; inhibition, % at 38.7 µM; 9.2% of 290,000 active; in the data active = inhibition mostly above about 28%, no sharp cut-off; inactive = mostly below about 43%
Numbers stand for hits; 0 = inactive; ? = inconclusive; - = not tested or not shown; [ ] = another dose, or the depositor's remark. Unless noted, calls follow the shape of the dose curve; as a rule, active = well fitted curve in the direction sought with a large enough effect; inconclusive = small, poorly fitted or top-dose-only effect, or another doubt; inactive = no such curve, though single readings can be large; an effect the other way counts as inactive or inconclusive.

SMILES	CHX counter	AMA1 RON2 block	SARS PLP yeast	Pf growth 96h	Pf growth 48h	Shiga inhibitor
Cc1nc(-c2cccc(Cl)c2)n[nH]1	23	0	0	0	0	104
COc1ccccc1NC(=S)N(Cc1cccnc1)Cc1ccco1	0	0	0	0	12µM	0
Cc1ccc(C(=O)NC(Cc2c[nH]c3ccccc23)C(=O)O)cc1 (configuration not stated)	0	0	0	-	0	0
O=C(NC(=S)Nc1nc2ccccc2s1)c1cccs1	82.2	0	0	0	0	74.5
Nc1n[nH]c(N)c1N=Nc1ccc(Cl)cc1Cl	51.7	0	0	0	0	38.1
CC/C(C)=N/Nc1nc2c(c(=O)[nH]c(=O)n2C)n1Cc1ccccc1	0	0	0	?	?	0
CCOc1ccc(N(CC(=O)Nc2ccccc2Cl)S(C)(=O)=O)cc1	28.1	0	0	?	0	74.1
Clc1cccc(Cl)c1CSc1nnc2ccccn12	0	0	0	0	0	0
COc1ccccc1NC(=O)N(C)C[C@H]1OCc2cnnn2CCCC(=O)N([C@@H](C)CO)C[C@H]1C	-	0	-	-	-	-
CCN(CC)CCNC(=O)C1(O)c2cc(Br)ccc2NC(=O)N1c1ccccc1 (configuration not stated)	0	0	0	2.6µM	0[0.00184 µM]	0
O=C(COc1ccc(/C=N/NC(=O)C(=O)N2CCCCCC2)cc1)Nc1ccccc1Cl	0	0	0	0	0	0
Cc1ccc2c(nc3s/c(=C/c4cccs4)c(=O)n32)c1C	30.1	0	0	-	0	0
NC1(C(=O)O)CSSC1	-	0	-	-	-	-
CCc1ccc(N(CC(=O)NC(C)(C)CC)C(=O)CCC(=O)Nc2nccs2)cc1	0	0	0	0	0	0
O=C(Nc1nc2ccccc2[nH]1)C1CCN(S(=O)(=O)c2cccs2)CC1	14	0	0	0	-	0
COc1ccc2cc(C(N)=O)c(=Nc3ccc(C)cc3)oc2c1	0	0	0	0	?	0
COc1ccc(CC(=O)N/N=C(\C)c2cccc(NC(=O)C3CC3)c2)cc1	0	0	0	?	0	0
CNC(=O)CC1C(=O)N(c2ccc(F)cc2)C(=S)N1NC(=O)c1ccc(Cl)cc1 (configuration not stated)	0	0	0	?	0	0
CCCCN(CC)Cc1c(O)ccc2c3c(c(=O)oc12)CCC3	0	0	0	0	?	0
COc1cccc(-c2nnc(SCC3CNC(=O)O3)n2-c2ccc(Cl)cc2)c1 (configuration not stated)	0	0	0	?	0	0
O=C(NCCN1C(=O)CSC1=O)c1ccccc1	0	0	0	0	0	0
O=C(c1cccc(S(=O)(=O)N2CCOCC2)c1)N1CCN(C/C=C/c2ccccc2)CC1	-	0	0	?	?	-
CC(C)(C)c1ccc(OCCN2CCCC2)cc1	0	0	?	?	0	0
CC[C@H](C)[C@H](NC(=O)[C@H](CCCNC(=N)N)NC(=O)[C@@H]1CCCN1C(=O)[C@H](Cc1ccccc1)NC(=O)[C@H](Cc1cnc[nH]1)NC(=O)[C@H](CCCNC(=N)N)NC(=O)[C@@H](NC(=O)[C@H](C)NC(=O)[C@H](CCC(=O)O)NC(=O)[C@H](CC(N)=O)NC(=O)[C@@H](N)CCCCN)C(C)C)C(=O)N[C@@H](Cc1c[nH]c2ccccc12)C(=O)N[C@@H](CC(C)C)C(=O)O	0	-	-	-	-	0
O=C1c2cccc3c(Nc4ccccc4Cl)c([N+](=O)[O-])cc(c23)C(=O)N1CCO	0	?	0	1.04µM	?	0
SMILES	CHX counter	AMA1 RON2 block	SARS PLP yeast	Pf growth 96h	Pf growth 48h	Shiga inhibitor
CCCCN1CCc2c([nH]c3ccccc23)C1=O	35.2	0	0	0	0	94.6
CC(C)COC(=O)N1CCN(S(=O)(=O)c2ccc3c(c2)CCC3)CC1	-	0[11.6 µM]	0	?	?	-
S=C(Nc1ccccc1)N1CCN(C(=S)Nc2ccccc2)CC1	0	-	0	5.2µM	0	0
O=C(Cc1ccc(F)cc1)OCN1C(=O)c2ccccc2C1=O	0	0	0	14.7µM	?	0
CCN1N=C(c2ccccc2)Cn2c1nc1ccccc12	0	0	0	6.57µM	-	0
CC(C)c1cc(C(=O)Nc2sc3c(c2C#N)CCC3)no1	0	0	0	?	0	0
Cc1cc(C)c2c(N)c(C(=O)c3ccccc3)oc2n1	0	0	-	2.33µM	0	0
COc1ccc(/C=C(\CC(=O)O)c2nc3ccccc3s2)cc1O	0	0	0	0	0	72
CCN1CCN(c2nc(-c3ccccn3)nc3ccccc23)CC1	0	0	0	?	?	0
CC(C)(C)c1cc(NC(=O)Nc2ccc(Cl)cc2Cl)no1	19	0	0	0	?	78
N#CC(c1ccccc1)c1ccc2c(C(F)(F)F)cc(C(F)(F)F)nc2n1 (configuration not stated)	0	?	0	12µM	-	0
